In PubChem BioAssay (EPA / NIEHS) one finds outcome and AC50 data, which are given here for 40 compounds.

Several values for one entry are separate records, joined by “and”; a condition that tells them apart may be missing. Equal entries are not always repeated. Activity calls are given as the source filed them. The calls were made as follows: active = hit-call score of the fitted dose curve at least 0.9, where 1 is the maximum; inactive = score below 0.9.

Read-out in the assay: Interleukin-8 (IL8), CXCL8 (gene 3576)
Briefly: BSK_3C_IL8: BioMAP Diversity Plus: 3C Assay for Interleukin-8 (IL8) Biomarker Activity (AID 2283020). To be noted: primary human endothelial cells (HUVEC); actives raise or lower the signal. As for the experimental part:
BSK_3C is a cell-based, multiplexed-readout assay that uses umbilical vein endothelium, a human vascular primary cell, with measurements taken at 24 hours after chemical dosing in a 96-well plate.BSK_3C_IL8 is an assay component measured in the BSK_3C assay. It measures IL-8 antibody related to regulation of gene expression using ELISA technology.Data from the assay component BSK_3C_IL8 was analyzed into 1 assay endpoint. This assay endpoint, BSK_3C_IL8, was analyzed with bidirectional fitting relative to DMSO as the negative control and baseline of activity. Using a type of binding reporter, gain or loss-of-signal activity can be used to understand changes in the signaling as they relate to the gene CXCL8. Furthermore, this assay endpoint can be referred to as a primary readout, because this assay has produced multiple assay endpoints where this one serves a signaling function. To generalize the intended target to other relatable targets, this assay endpoint is annotated to the cytokine intended target family, where the subfamily is interleukins.
The levels of cell surface (or secreted, indicated by the prefix "s") biomarker endpoints were measured by ELISA. Overt cytotoxicity to cells in confluent adherent cultures (all systems other than the BT system) was assessed by measuring total protein levels using sulforhodamine B (SRB) staining in parallel cultures at the time of biomarker measurements, indicated as SRB endpoints. For proliferation assays for adherent cell types, individual cell types are cultured at sub-confluence and relative cell numbers quantified by SRB staining at time points optimized for each system (48 h: 3C and CASM3C systems; 72 h: BT and HDF3CGF systems; 96 h: SAg system). SRB was performed by staining cells with 0.1% SRB after fixation with 10% TCA and reading wells at 560 nm.Viability and proliferation of PBMC (T cells) was quantified by Alamar Blue reduction for the SAg and BT systems. For PBMC viability (referred to as PBMC Cytotoxicity within the assay endpoint names), cells were plated (75,000/well in a 96-well plate) and then chemical samples added for 1 h before addition of activators, SEB and TSST-1 (20 ng/mL final concentration each). Cells were incubated for 90 h. Then, Alamar Blue (20 uL/well) (Invitrogen, Cat DAL1100) was added for 6 h, and the plates were read with a fluorescence microplate reader at 546/580 nm (excitation/emission). For PBMC proliferation, cells were plated and activated as above but incubated for only 16 h prior to addition of Alamar Blue. Plates were read after 6 h.
As for `CN(C)C(=O)Nc1ccc(Cl)c(Cl)c1`, the outcome was inactive.
As to `S=C(S)NCCNC(=S)S.[Mn+2].[S-]C([S-])=NCCN=C([S-])[S-].[Zn+2]`, the result was inactive.
Regarding `N[C@@H](Cc1cc(I)c(Oc2ccc(O)c(I)c2)c(I)c1)C(=O)O`, the result was inactive.
`O=C(c1ccc(O)cc1O)c1ccc(O)cc1O`: the outcome was inactive.
As a reminder, the AC50 is the concentration giving half of the maximal activity seen. In the case of `N#CSCSc1nc2ccccc2s1`, the AC50 was 8.35 µM (active) and 14.4 µM (active).
As for `CCOC(=O)C(C)Oc1ccc(Oc2nc3ccc(Cl)cc3o2)cc1` (stereo not given), the outcome was inactive.
Take `CCCCOC(=O)[C@@H](C)Oc1ccc(Oc2ccc(C(F)(F)F)cn2)cc1`: the result was inactive.
For `COc1nc(C)nc(NC(=O)NS(=O)(=O)c2ccccc2OCCCl)n1`, the result was inactive.
Same read-out and setting: the result for `COC(=O)CSc1cc(N=c2sc(=O)n3n2CCCC3)c(F)cc1Cl` reads “inactive”; that for `COC(=O)c1cccc(C)c1S(=O)(=O)NC(=O)Nc1nc(OCC(F)(F)F)nc(N(C)C)n1`, “inactive”.
For `CCCN(CCC)c1c([N+](=O)[O-])cc(C(F)(F)F)c(N)c1[N+](=O)[O-]`, the AC50 is 32.9 µM (active).
On to `CCOC(=O)C(C)Oc1ccc(Oc2cnc3cc(Cl)ccc3n2)cc1` (stereo not given), for which the result was inactive.
In the case of `CCNc1nc(N)nc(Cl)n1`, the outcome was inactive.
Turning to `COc1c(Cl)ccc(Cl)c1C(=O)O`, the result was inactive.
For `CC(=O)S[C@@H]1CC2=CC(=O)CC[C@]2(C)[C@H]2CC[C@@]3(C)[C@@H](CC[C@@]34CCC(=O)O4)[C@H]12`, the AC50 was 18.9 µM (active).
As for `O=C(O)c1ccccc1`, the result was inactive.
Regarding `CC(C)CCCCCCc1ccc(O)cc1`, the AC50 is 8.35 µM (active).
Regarding `CC(C)(C)[C@@H](O)[C@@H](Cc1ccc(Cl)cc1)n1cncn1`, the outcome was inactive.
For `CCCCC(CC)CN1C(=O)C2C3C=CC(C3)C2C1=O` (stereo not given), the outcome was inactive.
As for `CSC(=O)c1cccc2nnsc12`, the outcome was inactive.
The same measure, in the same setting: the entry for `CCC(C)OC(=O)N1CCCCC1CCO` (stereo not given) is “inactive”; for `CCSC(=O)N(CC(C)C)CC(C)C` it is “inactive”; for `COC(=O)c1c(Cl)nn(C)c1S(=O)(=O)NC(=O)Nc1nc(OC)cc(OC)n1` it is “inactive”.
For the compound `O=C(O)C1(C(=O)Nc2ccc(Cl)cc2Cl)CC1`, the outcome was inactive.
On to `CCOC(=O)[C@H](C)Oc1ccc(Oc2nc3ccc(Cl)cc3o2)cc1`, for which the result was inactive.
Regarding `COCCO`, the outcome was inactive.
In the case of `CCCN(CCC)C(=O)SCC`, the result was inactive.
Same read-out and setting: the result for `S=C([S-])NCCNC(=S)[S-].[Mn+2]` reads “inactive”.
With `CC(=O)[C@H]1CC[C@H]2[C@@H]3CCC4=CC(=O)CC[C@]4(C)[C@H]3CC[C@]12C`, the AC50 is 20 µM (active).
For the compound `C#C[C@]1(O)CC[C@H]2[C@@H]3CCC4=CC(=O)CC[C@@H]4[C@H]3CC[C@@]21CC`, the result was inactive.
Consider `O=C(Nc1ccc([N+](=O)[O-])cc1Cl)c1cc(Cl)ccc1O`, for which the result was inactive.
The same measure, in the same setting: the result for `c1ccc(Nc2ccccc2)cc1` reads “inactive”.
Turning to `CCOC(=O)NCCOc1ccc(Oc2ccccc2)cc1`, the AC50 is 15 µM (active).
On to `CCC(O)=C1C(=O)CC(C(=O)O)CC1=O` (stereo not given), for which the result was inactive.
As for `CCCOC(=O)c1ccc(C(=O)OCCC)nc1`, the result was inactive.
Turning to `C=CCOC(Cn1ccnc1)c1ccc(Cl)cc1Cl` (stereo not given), the outcome was inactive.
As for `CCOC(=O)c1ccc(O)cc1`, the result was inactive.
On the same count and under the same terms, the entry for `COC(=O)c1ccccc1S(=O)(=O)NC(=O)Nc1nc(OC(F)F)cc(OC(F)F)n1` is “inactive”; for `CCCOC(=O)NCCCN(C)C` it is “inactive”; for `O=C(c1ccccc1)C1CCCCC1` it is “inactive”.
